Bioassay records deposited in PubChem BioAssay by National Center for Advancing Translational Sciences (NCATS).
An excerpt weighted towards active compounds, which were near 0.36% of everything screened.
Menin MLL FP TR: inhibitors of human menin-MLL interaction, mutant MLL peptide | actives 0.23% (n = 270,000) | Menin + Texas Red MLL mutant peptide, fluorescence polarization | O00255 | Potency, µM (top dose mostly 61.6 µM), for inactives: top-dose FP activity change, negative = inhibition, usual class: inhibitors; active means well fitted inhibition curve with a large enough effect in the polarisation, with a control signal flat, not every such curve was filed as active; inconclusive means small, poorly fitted or top-dose-only effect, or effect the other way, or a change in a side signal; inactive means no such curve, though single readings can be large or run the other way; the % refers to the polarisation; further: potency means the concentration at half of the fitted maximal effect; % of control where 0% means no effect
Menin MLL FP FL: displaces fluorescein MLL peptide from human menin; Fluorescence polarization, fluorescein-MLL peptide displacement from menin; FP activity change, % at 61.4 µM; 290,000 tested, under 10 active; AID 1766; active means well fitted curve in the direction sought with a large enough effect in the polarisation, not every such curve was filed as active; inconclusive means small, poorly fitted or top-dose-only effect, or effect the other way, or a change in a side signal; inactive means no such curve, though single readings can be large or run the other way; the % refers to the polarisation; further: % of control where 0% means no effect
TR SRC2 fluor cs: alters Texas Red total fluorescence, flagging assay interference; TRb/SRC2 Texas Red total fluorescence interference; actives 0.29% (n = 280,000); Potency, µM (titrated, usually from 106 µM), for inactives: at the top dose fluorescence change, negative = quenching; active means well fitted curve in either direction with a large enough effect; inconclusive means small, poorly fitted or top-dose-only effect; further: potency means the concentration at half of the fitted maximal effect; on the % scale 0 is the no-effect control and ±100 the full control effect
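Human TRβ ligand-binding domain (0.6 uM) and Texas Red SRC2 peptide (20 nM) in Tris buffer with 1 uM T3 and 5% DMSO were incubated with pinned compound for 5 hr at ambient temperature. Total fluorescence was computed as S + 2P (555/632 nm).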
CXXC DNA block: inhibitors of human MLL CXXC domain-DNA interaction | MLL-CXXC / FITC-HOXA9 DNA fluorescence polarization | Potency, µM (doses to about 115 µM), inactives show at the highest dose activity change, negative = inhibition, actives largely listed as inhibitors | actives 0.037% (n = 290,000); active means well fitted inhibition curve with a large enough effect in the polarisation, with a control signal flat, not every such curve was filed as active; inconclusive means small, poorly fitted or top-dose-only effect, or effect the other way, or a change in a side signal; inactive means no such curve, though single readings can be large or run the other way; the % refers to the polarisation; further: potency means the concentration at half of the fitted maximal effect
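Fluorescence polarization: 7 uM MLL-CXXC (stock) preincubated 5 min with compounds, then 50 nM fluorescein-HOX-A9 DNA (stock) added; 30 min ambient. Buffer 50 mM Tris-HCl pH 7.5, 50 mM NaCl, 1 mM DTT, 0.05% BSA.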
TRb-SRC2 inh: disrupts binding of human TR beta to SRC2. P10828. actives 0.065% (n = 280,000). Potency, µM (highest dose often 106 µM), inactives show at the highest dose activity change, negative = inhibition, actives largely listed as inhibitors. TRbeta-SRC2 peptide binding, fluorescence polarization; receptor liganded with 1 µM T3. AID 1469; active means well fitted inhibition curve with a large enough effect; inconclusive means small, poorly fitted or top-dose-only effect, or effect the other way;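 further: potency means the concentration at half of the fitted maximal effect; plate controls were bound peptide for no effect and peptide without receptor for full effect; nearly all actives have a fitted effect of over 50% in size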
Target sequence (P10828 whole entry, looked up): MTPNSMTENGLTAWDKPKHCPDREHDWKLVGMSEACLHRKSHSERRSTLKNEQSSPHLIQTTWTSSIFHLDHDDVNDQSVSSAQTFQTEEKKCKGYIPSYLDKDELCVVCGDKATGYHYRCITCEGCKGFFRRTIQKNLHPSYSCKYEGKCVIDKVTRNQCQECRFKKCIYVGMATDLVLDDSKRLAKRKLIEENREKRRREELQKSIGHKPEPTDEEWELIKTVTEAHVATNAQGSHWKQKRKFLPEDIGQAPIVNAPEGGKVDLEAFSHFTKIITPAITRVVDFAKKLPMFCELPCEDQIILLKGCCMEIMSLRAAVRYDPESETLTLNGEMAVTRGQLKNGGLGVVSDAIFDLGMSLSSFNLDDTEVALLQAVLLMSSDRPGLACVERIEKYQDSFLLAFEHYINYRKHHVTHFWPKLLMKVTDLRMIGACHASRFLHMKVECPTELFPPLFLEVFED
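Decrease in fluorescence polarization of 20 nM Texas Red SRC2 coactivator peptide flagged inhibition of its binding to 0.6 uM TRb LBD; 1 uM T3 included, incubation 5 hr, ex 555/em 632 nm.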
Active calls of the source: *; ? = inconclusive; . = not tested or not shown; [ ] = dose if it differs, or a comment.

SMILES	Menin MLL FP TR	Menin MLL FP FL	TR SRC2 fluor cs	CXXC DNA block	TRb-SRC2 inh
Cc1cccc(-c2nnn3c2nc(NCc2ccc4c(c2)OCO4)c2ccccc23)c1	.	.	0.0%	.	0.4%
COc1cc(/C=C(\C#N)c2nc3ccccc3s2)cc([N+](=O)[O-])c1O	?	20.4	25.1µM*[quencher]	-18.7%	18.4%
CCN(CC)S(=O)(=O)c1ccc(N=NC2=C(O)CC(C)(C)CC2=O)cc1	12.9%	-1.1	0.7%	?	2.1%
COc1ccc(N(C)C(=O)c2cc(S(=O)(=O)N3CCc4ccccc43)cn2C)c(OC)c1	.	.	0.0158µM*[quencher]	.	-19.7%
O=C(NCCc1ccccc1)C(=O)NCC(c1cccnc1)N1CCN(c2ccccc2)CC1 (configuration not stated)	.	.	?	.	-6.5%
Nc1ccc(-c2nc3ccc(-c4nc5ccc(N)cc5[nH]4)cc3[nH]2)cc1	?	12.9	44.7µM*[quencher]	?	7.1%
Cc1nc(SCC(=O)Nc2ccc(C)c(Cl)c2)cc(-c2ccccc2)n1	.	.	3.8%	.	2.3%
CCOC(=O)C1=C(CN2CCN(c3ccc(OC)cc3)CC2)NC(=O)NC1c1ccc(Cl)cc1 (configuration not stated)	.	.	-1.3%	.	-3.3%
Cc1ccc(CNC(=O)CCCN2C(=O)c3cccnc3Oc3ccc(Cl)cc32)cc1	.	.	17.8µM*[quencher]	.	-9.1%
CSCC[C@H](NC(=O)[C@H](CC(C)C)NC(=O)CNC(=O)[C@H](Cc1ccccc1)NC(=O)[C@H](Cc1ccccc1)NC(=O)[C@H](CCC(N)=O)NC(=O)[C@H](CCC(N)=O)NC(=O)[C@@H]1CCCN1C(=O)[C@H](CCCCN)NC(=O)[C@@H]1CCCN1C(=O)[C@H](CCCN=C(N)N)NC(=O)CCCCC1SCC2NC(=O)NC21)C(N)=O (some centres not stated)	5.2%	0.6	-6.9%	.	-2.1%
COc1ccccc1CNc1nc2nc(C)c(Cl)c(C)n2n1	.	.	0.0224µM*[quencher]	.	-18.3%[53 µM]
Cc1ccc(/C=C/C2=CC3(C)CC2(C)C(c2ccc(C)cc2)CC3=O)cc1 (configuration not stated)	10µM*	-1.8[11.7 µM]	0.9%[11.2 µM]	.	8.8%[11.2 µM]
CCCCN(C)C(=O)c1ccc2c(c1)N(Cc1ccc(F)cc1)C(=O)c1ccccc1S2(=O)=O	.	.	0.0011µM*[quencher]	.	-12.4%
CCOc1ccc(CNS(=O)(=O)c2ccc(-c3coc(C)n3)cc2)cc1	.	.	0.0071µM*[quencher]	.	-10.8%
CCc1ccc(-n2c(-c3ccccc3)c(C)n3c4c(=O)n(C)c(=O)n(C)c4nc23)cc1	.	.	56.2µM*[quencher]	.	-17.3%
COc1ccc(CCNC(=O)CCCn2c(=O)c3cccn3c3ccc(F)cc32)cc1OC	.	.	9.8%	.	11.3%
O=C(C[n+]1ccc(CCSc2ccc(F)cc2)cc1)c1ccccc1	17.8µM*	?	0.2%	31.5%	-3.1%
CC(C)(C)c1cccc(C(C)(C)C)c1O	.	.	-0.7%[201 µM]	.	0.7%[201 µM]
Cc1nn(C)c(Oc2ccccc2)c1/C=N/OCc1ccc(C(=O)OC(C)(C)C)cc1	.	.	-0.8%[201 µM]	.	-5.4%[201 µM]
C=CC#CC[N+]1(CC#Cc2ccccc2)CCOCC1	25.1µM*	-19.7	-7.7%	51.5%	4.9%
Cc1ccc(S(=O)(=O)N=C=O)cc1	.	.	-1.9%[201 µM]	.	-1.1%[201 µM]
N#C/C(=C\c1ccccc1)c1nc(-c2cc3c(ccc4ccccc43)oc2=O)cs1	.	.	0.282µM*[quencher]	.	-28.9%[53 µM]
CC(C)Nc1ccc(Nc2ccnc3cc4ccccc4cc23)cc1	.	3.9	-1.7%	?	3.0%
COC(=O)c1cc2sc(C)cc2n1Cc1nc(-c2ccc(C)cc2)oc1C	.	.	89.1µM*[quencher]	.	-15.5%
COc1cc(-c2nc3nc(C)cc(C)n3c2Nc2ccc(Cl)cc2)ccc1O	.	.	-7.4%	.	-4.7%
SMILES	Menin MLL FP TR	Menin MLL FP FL	TR SRC2 fluor cs	CXXC DNA block	TRb-SRC2 inh
COc1ccc(-n2ncc3c2ncn2nc(COc4ccc(Cl)cc4)nc32)cc1	.	.	7.3%	.	-7.7%
CCCc1ccc(OCC(=O)Nc2sc3c(c2C(=O)OCC)CCC(C(C)(C)C)C3)cc1 (configuration not stated)	.	.	10µM*[quencher]	.	?
CC(C)=CCC[C@@H](C)[C@H]1CC[C@@]2(C)C3=C(CC[C@]12C)[C@@]1(C)CC[C@H](O)C(C)(C)[C@@H]1CC3	.	.	1.7%[201 µM]	.	-2.6%[201 µM]
CCOc1ccc(OCC)c(NC(=O)C2CCCN(S(=O)(=O)c3ccc4c(c3)oc(=O)n4C)C2)c1 (configuration not stated)	.	.	1.1%	.	-4.4%
COc1ccc2c(c1OC)OCC(c1ccc(OC)c(OC)c1OC)C2 (configuration not stated)	-6.7%	-3.4	-4.8%	.	-2.2%
N#Cc1c(N)nc2c3c(sc(=N)c2c1N)NC(=O)CC3c1ccccc1 (configuration not stated)	22.4µM*	9.2	7.2%	17.0%	-14.5%
Cc1oc(-c2ccccc2F)nc1CSCC(=O)NC1CC1	6.2%	3.8	.	2.8%	.
CN1CCc2c(sc(N)c2C(=O)O)C1	-8.1%	-21.9	2.1%	1.4%	-3.2%
CCc1ccccc1NC(=O)N1CCOc2ccccc21	.	.	0.0089µM*[quencher]	.	-0.1%
Cn1c(=O)[nH]c2cc(-c3noc(-c4ccc(Br)cc4)n3)ccc21	.	.	-31.3%	.	2.5%
CCOc1ccccc1NC(=O)c1cnc(N2CCOCC2)c2ccccc12	.	.	1.1%	.	2.5%
CC1(C)C(=O)NC(=O)N1CO	.	.	1.5%[201 µM]	.	12.8%[201 µM]
Cc1cc(F)ccc1S(=O)(=O)Nc1ccccc1C(=O)Nc1ncn[nH]1	1.0%	6.2	2.5%	-10.7%	-2.6%
CC1CC2(CCCCC2)Nc2ccc3ccccc3c21 (configuration not stated)	-0.2%	2.8	-3.0%	8.1%	0.2%
O=C(COC(=O)c1c(F)cccc1F)c1ccc[nH]1	.	3.8	15.8µM*[fluorescent]	-5.0%	14.1µM*
O=C(NCCCN1CCCCC1)c1ccc2c(c1)sc1nc(-c3ccc(F)cc3)cn12	.	.	0.0009µM*[quencher]	.	-14.9%
O=C(NCc1ccccc1Cl)c1cnc(N2CCCCC2)c2ccccc12	.	.	1585µM*[quencher]	.	-15.1%
CCCCOC(=O)CSc1nc(N)c(C#N)c(-c2ccc(OCC)cc2)c1C#N	?	7.7	-0.3%	3.0%	-2.3%
C/C(CC(=O)N1CCN(C=O)CC1)=N\NC(=O)c1ccc([N+](=O)[O-])cc1	0.4%	-0.3	-3.7%	-10.0%	0.8%
O=C(NCc1cccs1)c1ccc([N+](=O)[O-])cc1	9.4%	-3.4	0.1µM*[quencher]	22.8%	?
Cc1ccc(Cl)cc1N1CCN(C(=O)c2cnc(N3CCOCC3)c3ccccc23)CC1	.	.	70.8µM*[quencher]	.	-14.7%
O=C(c1ccc(CS(=O)(=O)c2c(Cl)cccc2Cl)o1)N1CCCC1	-1.3%	-3.0	-6.7%	1.8%	1.9%
Cc1cc2cc(CNC(=O)Nc3cccc(Cl)c3)ccc2n1C	?	-22.8	44.7µM*[fluorescent]	-10.8%	44.7µM*
C/C(N)=C(/C#N)C(=O)COC(=O)c1cc(-c2ccc(Br)cc2)nc2ccccc12	8.3%	-4.0	22.4µM*[quencher]	5.3%	-10.9%[53 µM]
COC(=O)c1cc2sc(C)cc2n1Cc1nc(-c2cccc(Br)c2)oc1C	.	.	1.6%	.	0.2%
